The source of these data is PubChem BioAssay (EPA / NIEHS).

Values joined by “and” are separate entries in the source; they are usually repeats but may differ in a detail not shown here. Equal values may be shown once. More than one record can exist for a structure, and the calls need not agree. Active and inactive are the calls of the source. The calls were made as follows: active = hit-call score of the fitted dose curve at least 0.9, where 1 is the maximum; inactive = score below 0.9.

Experiment [1] can be described thus: ATG_PBREM_CIS: Attagene CIS-FACTORIAL HepG2 Assay for human Phenobarbital-responsive Enhancer Module (PBREM) (AID 2282955). As to conditions: HepG2 PBREM cis-reporter, Attagene multiplexed transcription; actives raise or lower the signal. The essentials:
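After a 24 h incubation with test chemical, transfected HepG2 cells yield total RNA; reporter-specific RT-PCR products are fluorescently labelled, HpaI-digested and resolved by capillary electrophoresis against ROX size standards.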

Experiment [2] has as its target Paired box protein Pax-6 (Homo sapiens) (UniProt P26367). As to the kind of experiment: ATG_Pax6_CIS: Attagene CIS-FACTORIAL HepG2 Assay for human Paired Box 6 (PAX6) (AID 2282956). As to conditions: HepG2 CIS-FACTORIAL PAX6 reporter transcription, RNA readout; actives raise or lower the signal. The essentials:
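Readout: reporter transcript fluorescence after RT-PCR and capillary electrophoresis. Cells: HepG2, transiently transfected with cis-regulated MRTUs. Exposure 24 h. Gain or loss of signal fitted bidirectionally relative to DMSO.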

Experiment [3] is described as follows: ATG_PXRE_CIS: Attagene CIS-FACTORIAL HepG2 Assay for human Pregnane X Receptor Element (PXRE) (AID 2282957). As to conditions: HepG2 Attagene CIS-FACTORIAL PXRE reporter, mRNA; actives raise or lower the signal. The essentials: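 Reporter transcripts under endogenous PXR-responsive cis-regulation quantified from total RNA of transfected HepG2 cells 24 h post-dosing, via RT-PCR with fluorescent primer extension and capillary electrophoresis. Gain or loss of signal fitted against DMSO baseline.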

Experiment [4] in a line: ATG_PPRE_CIS: Attagene CIS-FACTORIAL HepG2 Assay for human Peroxisome Proliferator-activated Response Element (PPRE) (AID 2282958). The following applies: HepG2 PPRE cis-element reporter, Attagene transcription factor profiling; actives raise or lower the signal. The essentials: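 Multiplexed reporter transcription units under cis-regulatory promoters were transfected into HepG2 cells to capture endogenous factor activity. A 24 h incubation preceded RNA isolation and fluorescent RT-PCR fragment analysis.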

A short description of experiment [5]: ATG_RORE_CIS: Attagene CIS-FACTORIAL HepG2 Assay for human RAR-related Orphan Receptor Element (RORE) (AID 2282959). As to conditions: HepG2 Attagene cis-factorial RORE reporter, mRNA; actives raise or lower the signal. The gist of the method:
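Fluorescence intensity of reporter-specific cDNA fragments, separated by capillary electrophoresis, gives the signal. Source: HepG2 liver cells transiently transfected with cis-element reporters and exposed 24 h; DMSO-normalized bidirectional fit.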

The nature of experiment [6]: ATG_Sox_CIS: Attagene CIS-FACTORIAL HepG2 Assay for human SRY-box transcription factor (SOX) (AID 2282960). The following applies: HepG2 Attagene cis-factorial SOX reporter, mRNA; actives raise or lower the signal. The essentials: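 After 24 h of chemical treatment, transfected HepG2 reporter cells are lysed for total RNA. Transcript levels come from RT-PCR with labelled primer extension and capillary electrophoresis, analysed bidirectionally versus DMSO.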

For experiment [7], the target named is Transcription factor Sp1 (Homo sapiens) (UniProt P08047). Description: ATG_Sp1_CIS: Attagene CIS-FACTORIAL HepG2 Assay for human Specificity Protein 1 (Sp1) (AID 2282961). The following applies: HepG2 Sp1 cis-reporter transcription, actives raise or lower the signal. The gist of the method: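 Sp1-driven reporter mRNA, read as capillary electrophoresis fluorescence after RT-PCR, in transiently transfected HepG2 cells dosed for 24 h; signal change in either direction relative to DMSO.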

Experiment [8] can be described thus: ATG_SREBP_CIS: Attagene CIS-FACTORIAL HepG2 Assay for human Sterol Regulatory Element Binding (SREBP) (AID 2282962). As to conditions: HepG2 Attagene cis-factorial SREBP reporter, mRNA; actives raise or lower the signal. The essentials:
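Readout: fluorescent reporter-transcript peaks resolved by capillary electrophoresis after RT-PCR. Cells were human HepG2 carrying transfected cis-promoter reporter constructs, dosed for 24 h. Gain or loss of signal was fitted against DMSO controls.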

Experiment [9] deals with Signal transducer and activator of transcription 3 (Homo sapiens) (UniProt P40763). As to the kind of experiment: ATG_STAT3_CIS: Attagene CIS-FACTORIAL HepG2 Assay for human Signal Transducer and Activator of Transcription 3 (STAT3) (AID 2282963). The following applies: HepG2, Attagene cis-factorial STAT3 reporter transcription; actives raise or lower the signal. The essentials: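 HepG2, MRTU-transfected, 24 h dosing. RNA → RT → PCR → FAM label → HpaI → CE. Bidirectional fit vs DMSO.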

Experiment [10] can be described thus: ATG_TA_CIS: Attagene CIS-FACTORIAL HepG2 Assay for human TA Basal Promoter (AID 2282964). As to conditions: HepG2 Attagene CIS-factorial TA basal promoter reporter; actives raise or lower the signal. The gist of the method: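 Background-control readout: TA basal promoter reporter mRNA, fitted in both directions relative to DMSO. Measured by RT-PCR and capillary electrophoresis 24 hours after treating HepG2 human liver cells transiently carrying multiplexed cis-regulated reporter constructs.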

What is called AC50 is the concentration giving half of the maximal activity seen.

Transcription factor Sp1 (Homo sapiens), sequence (P08047 whole entry, looked up): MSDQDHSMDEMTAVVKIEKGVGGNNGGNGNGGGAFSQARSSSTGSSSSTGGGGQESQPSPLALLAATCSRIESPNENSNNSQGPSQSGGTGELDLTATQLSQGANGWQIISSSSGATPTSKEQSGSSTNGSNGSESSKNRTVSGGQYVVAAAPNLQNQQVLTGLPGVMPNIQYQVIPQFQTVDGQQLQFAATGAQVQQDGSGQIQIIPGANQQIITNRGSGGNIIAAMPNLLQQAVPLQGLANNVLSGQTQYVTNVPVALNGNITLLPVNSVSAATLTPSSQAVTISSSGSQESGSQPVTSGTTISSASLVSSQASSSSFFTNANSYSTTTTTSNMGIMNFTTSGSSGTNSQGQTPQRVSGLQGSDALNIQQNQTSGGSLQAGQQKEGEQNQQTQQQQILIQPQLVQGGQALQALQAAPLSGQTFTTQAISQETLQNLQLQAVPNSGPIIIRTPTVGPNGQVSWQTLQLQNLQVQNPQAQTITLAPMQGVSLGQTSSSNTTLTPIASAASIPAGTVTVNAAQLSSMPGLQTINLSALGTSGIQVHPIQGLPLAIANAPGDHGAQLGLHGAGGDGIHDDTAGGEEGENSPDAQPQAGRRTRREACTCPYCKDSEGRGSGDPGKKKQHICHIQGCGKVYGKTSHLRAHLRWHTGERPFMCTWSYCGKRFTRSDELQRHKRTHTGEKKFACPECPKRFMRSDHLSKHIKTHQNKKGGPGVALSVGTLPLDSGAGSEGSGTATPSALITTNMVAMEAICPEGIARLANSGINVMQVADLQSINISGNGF
Signal transducer and activator of transcription 3 (Homo sapiens), sequence (P40763 whole entry, looked up): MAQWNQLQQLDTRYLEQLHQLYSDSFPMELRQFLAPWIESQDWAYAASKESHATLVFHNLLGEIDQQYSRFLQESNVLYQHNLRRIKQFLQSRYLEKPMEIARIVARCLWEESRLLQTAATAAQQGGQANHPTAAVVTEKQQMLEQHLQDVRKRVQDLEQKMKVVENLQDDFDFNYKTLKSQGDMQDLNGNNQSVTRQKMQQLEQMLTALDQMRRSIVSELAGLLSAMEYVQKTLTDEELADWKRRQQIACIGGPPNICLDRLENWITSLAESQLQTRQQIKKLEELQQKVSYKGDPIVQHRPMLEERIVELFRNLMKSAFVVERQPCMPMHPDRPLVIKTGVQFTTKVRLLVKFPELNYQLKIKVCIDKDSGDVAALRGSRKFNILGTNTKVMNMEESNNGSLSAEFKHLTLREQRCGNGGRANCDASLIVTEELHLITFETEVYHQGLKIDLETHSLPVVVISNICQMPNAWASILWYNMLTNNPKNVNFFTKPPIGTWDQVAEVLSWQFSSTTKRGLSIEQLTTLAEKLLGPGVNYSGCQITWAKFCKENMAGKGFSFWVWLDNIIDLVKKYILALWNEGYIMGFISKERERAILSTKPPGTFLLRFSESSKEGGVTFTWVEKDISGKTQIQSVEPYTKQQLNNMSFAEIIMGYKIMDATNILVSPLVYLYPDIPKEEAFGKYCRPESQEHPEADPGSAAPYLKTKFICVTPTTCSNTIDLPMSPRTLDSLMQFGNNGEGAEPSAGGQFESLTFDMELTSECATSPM
Paired box protein Pax-6 (Homo sapiens), sequence (P26367 whole entry, looked up): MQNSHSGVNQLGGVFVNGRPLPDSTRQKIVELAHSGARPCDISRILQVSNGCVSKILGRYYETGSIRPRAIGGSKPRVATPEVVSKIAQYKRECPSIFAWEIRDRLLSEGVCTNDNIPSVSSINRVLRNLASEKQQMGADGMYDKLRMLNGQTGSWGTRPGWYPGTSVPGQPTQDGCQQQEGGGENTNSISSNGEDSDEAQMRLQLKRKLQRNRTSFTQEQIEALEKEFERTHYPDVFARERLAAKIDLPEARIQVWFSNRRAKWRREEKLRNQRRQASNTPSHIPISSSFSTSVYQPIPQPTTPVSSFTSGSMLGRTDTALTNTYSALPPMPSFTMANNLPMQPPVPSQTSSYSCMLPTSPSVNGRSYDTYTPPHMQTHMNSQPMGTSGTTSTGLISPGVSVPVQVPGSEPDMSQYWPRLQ

Consider `CCCCC(CC)COC(=O)CCCCC(=O)OCc1ccccc1` (centres undefined), for which the result in [1], in [2], in experiment [4], in experiment [5], in experiment [6] and in [7] was inactive. The result in experiment [8], in experiment [9] and in experiment [10] was inactive. The half-maximal activity concentration (AC50) in [3] is 12.4 µM (active).

On to `CCC(=C(c1ccc(O)cc1)c1ccc(OCCN(C)C)cc1)c1ccccc1`, for which the concentration at half-maximal activity (AC50) in experiment [1] is 7.1 µM (active) and 11.2 µM (active); in experiment [2], 7.1 µM (active) and 9.41 µM (active); in experiment [3], 1.05 µM (active) [middle of 4 runs]; in experiment [6], 7.1 µM (active) and 11.3 µM (active); in experiment [7], 13.4 µM (active); in [8] it was 3.6 µM (active). The concentration at half-maximal activity (AC50) in experiment [10] is 10 µM (active). In addition, the result in [1], in experiment [2], in experiment [4], in experiment [6], in experiment [7] and in experiment [8] was inactive. Also, the outcome in experiment [9] and in experiment [10] was inactive.

Regarding `CC(O)CO` (centres undefined), the call in [2], in experiment [3], in experiment [4], in [5], in experiment [6] and in experiment [7] was inactive. Moreover, the molecule was classed as inactive in experiment [8], in experiment [9] and in [10].

`CCc1ccc(CCOc2ccc(CC3SC(=O)NC3=O)cc2)nc1` (centres undefined): the outcome in experiment [1], in experiment [2], in experiment [5], in experiment [6], in experiment [7] and in experiment [8] was inactive. For the same molecule, the result in experiment [9] and in [10] was inactive. In addition, the AC50 was 6.6 µM (active) and 1.59 µM (active) in experiment [3]; 26.2 µM (active) in experiment [8].

With `NC(=O)N(O)[C@@H]1C=C[C@H](Oc2cccc(Oc3ccc(F)cc3)c2)C1`, the AC50 in experiment [2] was 33 µM (active); in experiment [3] it was 12.9 µM (active); in experiment [5] it was 18.2 µM (active); in [8], 18.3 µM (active). Also, the molecule was called inactive in [4], in [6], in [7], in experiment [9] and in experiment [10].

As to `CC(C)CCCCCCOC(=O)CCCCC(=O)OCCCCCCC(C)C`, the outcome in experiment [2], in [4], in experiment [6], in experiment [7], in [8] and in experiment [9] was inactive. Moreover, the outcome in experiment [10] was inactive. In experiment [3], the concentration at half-maximal activity (AC50) was 100 µM (active).

In the case of `COCC(C)O` (centres undefined), the molecule was called inactive in experiment [2], in [3], in [6], in [7], in [8] and in [9]. For the same molecule, the outcome in experiment [10] was inactive.

For `O=[N+]([O-])c1ccc(O)cc1`, the result in experiment [1], in experiment [2], in experiment [3], in experiment [4], in experiment [6] and in experiment [7] was inactive. Besides, the outcome in [8], in experiment [9] and in [10] was inactive.

`C=C(C)C(=O)OCCC(F)(F)C(F)(F)C(F)(F)C(F)(F)C(F)(F)C(F)(F)F`: the result in experiment [1], in experiment [2], in [3], in experiment [5], in [6] and in experiment [7] was inactive. Moreover, the molecule was classed as inactive in experiment [8], in experiment [9] and in experiment [10].

Turning to `CN1CCC[C@H]1c1cccnc1`, the result in experiment [1], in experiment [2], in experiment [3], in [5], in experiment [6] and in experiment [7] was inactive. Besides, the result in experiment [8], in experiment [9] and in experiment [10] was inactive.

In the case of `c1ccc2c(c1)Cc1ccccc1-2`, the outcome in experiment [2], in [5], in experiment [6], in [7], in experiment [8] and in [9] was inactive. Also, in experiment [10], the molecule was called inactive. In addition, the AC50 in experiment [3] was 72.4 µM (active).

Consider `Oc1cc2ccccc2c2ccccc12`, for which the outcome in experiment [2], in experiment [4], in experiment [5], in experiment [6], in experiment [7] and in [8] was inactive. Moreover, the call in experiment [9] and in [10] was inactive. For the same molecule, the AC50 in experiment [3] was 3.71 µM (active).

Turning to `CC(C)(C)c1ccc(O)c(C(C)(C)C)c1`, the result in experiment [1], in [2], in experiment [5], in experiment [6], in experiment [7] and in experiment [8] was inactive. Further, the molecule was called inactive in experiment [9] and in experiment [10]. In addition, in [3], the AC50 is 7.21 µM (active).

`CN(C)C=O`: the outcome in experiment [1], in [2], in experiment [3], in experiment [5], in experiment [6] and in [7] was inactive. For the same molecule, the call in experiment [8], in [9] and in experiment [10] was inactive.

In the case of `CCCCCCCCCCCCc1ccccc1S(=O)(=O)O`, the result in experiment [1], in experiment [2], in [4], in [5], in [6] and in experiment [7] was inactive. Moreover, the molecule was classed as inactive in experiment [8], in experiment [9] and in experiment [10]. In experiment [3], the concentration at half-maximal activity (AC50) was 4.41 µM (active).

On to `Cc1cc(CCN2CCN(c3nsc4ccccc34)CC2)cc2c1NC(=O)CC2(C)C`, for which the AC50 was 6.35 µM (active) in [1], 1.16 µM (active) in experiment [3], 6.32 µM (active) in experiment [5] and 14.7 µM (active) in experiment [7]. Besides, the molecule was classed as inactive in [2], in experiment [6], in experiment [8], in experiment [9] and in experiment [10].

Turning to `N#C[C@@H]1CC(F)(F)CN1C(=O)CNC1CC2CCC(C1)N2c1ncccn1` (some centres undefined), the molecule was called inactive in [2], in experiment [4], in experiment [5], in experiment [6], in experiment [7] and in [8]. Moreover, the call in experiment [9] and in experiment [10] was inactive. In addition, the AC50 in [3] was 75.6 µM (active).

Regarding `C[C@@H]1C[C@H]2[C@@H]3CCC4=CC(=O)C=C[C@]4(C)[C@@]3(F)[C@@H](O)C[C@]2(C)[C@@]1(O)C(=O)COP(=O)(O)O`, the result in [2], in experiment [3], in experiment [4], in [5], in experiment [6] and in experiment [7] was inactive. For the same molecule, the outcome in experiment [8], in experiment [9] and in experiment [10] was inactive. Further, the AC50 in [3] was 25.9 µM (active).

Take `OCCC(F)(F)C(F)(F)C(F)(F)C(F)(F)C(F)(F)C(F)(F)C(F)(F)C(F)(F)F`: the AC50 in [1] is 52.5 µM (active) and 222 µM (active); in experiment [2], 43.3 µM (active) and 176 µM (active); in [3] it was 52.1 µM (active) and 98.7 µM (active); in experiment [5] it was 25.7 µM (active); in experiment [6], 33.4 µM (active) and 150 µM (active); in experiment [7] it was 48.4 µM (active) and 150 µM (active). The half-maximal activity concentration (AC50) in experiment [8] was 222 µM (active). Moreover, the call in [5], in experiment [8], in experiment [9] and in [10] was inactive.
